FBW7 activator: activators of human E3 ligase FBW7. normalized activity (activation), % at 26.1 µM. AlphaScreen FBW7–phospho-cyclin E peptide binding, activator screen. hit rate 0.13% among 650,000. Q969H0; in the data active means normalized activity above about 1.9%;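 further: purified mutant Fbw7 with reduced substrate affinity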
GPR151 ag: activators of human GPR151 | Q8TDV0 | PathHunter beta-arrestin GPR151 cells, luminescence | activation, % at 11.2 µM | hit rate 1% among 650,000; in the data active means activation above about 4.9%;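 further: 0% = median of compound wells and 100% = cells with positive control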
MITF primary: inhibitors of human MITF. hit rate 0.91% among 650,000. AlphaScreen MITF homodimerization, bead proximity signal. inhibition, % at 2.6 µM. O75030; in the data active means inhibition above about 50%;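 further: 0% = vehicle wells with protein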
Target sequence (O75030 whole entry, looked up): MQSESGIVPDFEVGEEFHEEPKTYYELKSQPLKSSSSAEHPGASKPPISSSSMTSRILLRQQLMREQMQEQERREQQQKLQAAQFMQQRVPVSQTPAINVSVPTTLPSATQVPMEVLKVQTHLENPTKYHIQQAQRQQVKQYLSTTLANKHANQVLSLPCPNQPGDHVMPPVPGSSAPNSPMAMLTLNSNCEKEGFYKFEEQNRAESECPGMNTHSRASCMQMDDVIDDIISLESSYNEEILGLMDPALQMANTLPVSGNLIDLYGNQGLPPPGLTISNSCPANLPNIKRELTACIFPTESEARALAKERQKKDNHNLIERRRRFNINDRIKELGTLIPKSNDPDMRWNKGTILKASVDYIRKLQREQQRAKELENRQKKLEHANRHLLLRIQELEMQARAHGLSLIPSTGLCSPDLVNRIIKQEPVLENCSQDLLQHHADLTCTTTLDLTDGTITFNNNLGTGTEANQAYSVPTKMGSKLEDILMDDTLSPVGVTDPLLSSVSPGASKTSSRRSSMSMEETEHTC
TEAD-YAP inh: TEAD-YAP interaction inhibition; AID 1259422; hit rate 1.4% among 640,000; HEK-TIYL cells, TEAD-Gal4/YAP UAS-luciferase luminescence; inhibition, % at 9.12 µM; in the data active means inhibition above about 32%;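 further: 0% = median of test compound wells and 100% = reference inhibitor wells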
GPR151 confirm: confirmation of human GPR151 activators; shares compounds with GPR151 ag; GPR151 PathHunter beta-arrestin cells, luminescence, 90 min; % of EA-reagent control over plate median; activation, % at 11.2 µM; 6,700 tested, under 10 active; AID 1508609;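 active means mean percent activation across replicates above the confirmation screen cutoff of 4.91%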
GPR119 counter: GPR119 activation, counter-screen for GPR151 activators; shares compounds with GPR151 ag; activation, % at 11.2 µM; hit rate 0.3% among 6,700; AID 1508611; GPR119 PathHunter beta-arrestin cells, luminescence, 90 min; 0 = compound-well median, 100 = enzyme-acceptor control;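 active means mean percent activation in the counterscreen above 29.09%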;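 further: counterscreen on off-target GPR119 to flag nonselective hits from the GPR151 activator screen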
The depositor's hits bear a star; . = not tested or not shown. In the library only some 3.5% were active in any assay of this set; here they are far more common.

SMILES	FBW7 activator	GPR151 ag	MITF primary	TEAD-YAP inh	GPR151 confirm	GPR119 counter
O=C(NCCc1ccccc1)c1cc(S(=O)(=O)N2CCc3ccccc32)ccc1F	0.2	0.6	-9.4	-2.7	.	.
O=C(O)/C=C\C(=O)Nc1ccc([N+](=O)[O-])cc1	-0.2	8.1*	-3.9	-2.0	-0.1	-0.6
COc1cc(OC)cc(-c2nc(-c3ccccn3)no2)c1	0.2	-2.0	9.9	-40.6	.	.
O=C1N2CN(C(c3ccccc3)c3ccccc3)CN=C2SC1(CO)CO	-0.2	7.7*	17.2	4.6	-0.8	-6.0
O=C1CCCN1CCCNc1nccc(NC2CC2)n1	0.1	5.5*	-11.1	-10.3	0.1	-4.3
CCS(=O)(=O)NCC1CC(=O)N(Cc2ccc(F)cc2)C1 (stereo not given)	0.1	-0.4	4.8	18.6	.	.
COc1ccc(C2NC(C(=O)O)CS2)cc1OC (stereo not given)	0.1	-1.8	8.1	5.3	.	.
COc1cc(-c2nc(Nc3cc(Sc4ccc(F)cc4)cc([N+](=O)[O-])c3)c3ccccc3n2)cc(OC)c1OC	0.1	0.4	4.9	-3.1	.	.
CN(Cc1ccc(-n2cccn2)cc1)c1nc2nonc2nc1NC1CC1	0.2	-0.7	18.4	-15.8	.	.
O=C(Oc1cccnc1)c1cc2ccccc2o1	-0.1	-0.9	-3.0	-2.0	.	.
O=C(CCSCCC(=O)Nc1ccc2c(c1)OCO2)Nc1ccc2c(c1)OCO2	0.0	-1.3	-3.3	0.7	.	.
OCCNCCCCOc1ccc(OCc2ccccc2)cc1	0.2	6.2*	5.0	6.5	-0.1	-17.9
COc1cccc(C(=O)NCCCc2ccc(N(C)C)cc2)c1OC	-0.2	5.3*	2.1	-18.2	-1.2	-5.1
COc1ccc(-c2cc(C(F)(F)F)n3ncc(C(=O)NC4CCCC4)c3n2)cc1OC	0.1	-0.9	11.5	7.2	.	.
CC1(C)CC(=O)C2=C(C1)N(c1ccc(Cl)c(Cl)c1)C1=C(C(=O)CC(C)(C)C1)C2c1cccs1	0.0	-0.4	-2.2	-1.8	.	.
Cc1cc(-c2ccccc2)nc2cc(C(=O)Nc3cc(Oc4cccc(Cl)c4)cc([N+](=O)[O-])c3)nn12	0.0	-0.8	1.2	2.7	.	.
Cc1cc(C)c(C(=O)CC2(O)C(=O)N(Cc3ccccc3C)c3ccccc32)c(C)c1 (stereo not given)	-0.3	0.4	4.6	0.3	.	.
CC1CCCN(C2=NC(=O)/C(=C/c3ccc(F)cc3)S2)C1 (stereo not given)	-0.1	-0.8	6.5	-25.2	.	.
CCCC(=O)Nc1ccc(NC(=S)NC(=O)c2ccc(OC)cc2)cc1	0.0	-1.7	7.5	-11.2	.	.
CCC(C(=O)N1CCN(c2cccc(OC)c2)CC1)n1sc2ccccc2c1=O (stereo not given)	0.0	0.0	6.6	12.2	.	.
COc1ccc(OC)c(NC(=O)c2c(NCc3cccc(OC)c3OC)sc3c2CCC3)c1	0.1	-0.3	-1.6	-7.1	.	.
CCOc1ccc(C(=O)N2CCCC(c3ncncc3-c3ccncc3)C2)o1 (stereo not given)	0.0	2.5	9.8	3.2	.	.
CC1CCCC(C)N1c1nnc(NC(=O)c2csc3c2CCCC3)s1 (stereo not given)	0.1	5.8*	-10.4	-15.4	-0.6	7.9
O=C(Nc1ccc2c(c1)OCO2)c1ccnc(N2CCC(N3CCOCC3)CC2)c1	-0.1	5.7*	-10.5	-9.2	0.6	-0.3
O=C(O)c1cc([N+](=O)[O-])cc([N+](=O)[O-])c1N1CCN(CCO)CC1	0.2	5.3*	17.1	8.0	0.8	7.5
SMILES	FBW7 activator	GPR151 ag	MITF primary	TEAD-YAP inh	GPR151 confirm	GPR119 counter
COc1cccc2c1C(=O)c1c(O)c3c(c(O)c1C2=O)C[C@@](O)(C(C)=O)C[C@@H]3OC1CC(N)C(O)C(C)O1 (stereo not given in full)	0.1	1.5	34.8	.	.	.
O=C1CSC(c2ccc(Cl)cc2)N1Cc1cn2ccccc2n1 (stereo not given)	0.1	5.0*	-7.7	4.5	-0.5	-2.3
COc1cc(/C=C2\N=C(c3cc(OC)c(OC)c(OC)c3)OC2=O)cc(Br)c1OC(C)=O	0.3	5.5*	11.0	7.0	-0.3	12.4
c1ccc(N2CCN(c3nnc(SCc4ccccn4)s3)CC2)cc1	0.1	5.4*	-3.0	-39.6	-0.7	-8.9
COc1ccc([N+](=O)[O-])cc1/C=C1\C(=O)N(c2ccccc2)N=C1C	-0.3	8.1*	-2.1	-1.6	-0.4	-0.9
O=C(Nc1nnc(-c2ccccc2)o1)c1ccc([N+](=O)[O-])s1	-0.1	2.6	0.1	1.4	.	.
Cc1c(O)ccc(C(=O)CN2CCN(c3ccccc3F)CC2)c1O	-0.1	5.0*	-0.7	3.1	0.7	0.9

High-throughput results (PubChem)
